Reference: PubChem BioAssay (NCATS)
Results filed as inconclusive are left out. Activity calls are given as the source filed them. Unless noted, the call rests on the fitted dose curve; in most records, active means well fitted cell-killing curve with a large enough effect; inconclusive means small, poorly fitted or top-dose-only effect, or effect the other way; inactive means no such curve, though single readings can be large or run the other way.

How the values were obtained:
[1] = Quantitative High-Throughput drug screen in 47 multiple myeloma cell lines against the NCATS MIPE library collection: KMS28PE_JCRB cell viability assay (AID 1918983); further: nearly all actives have a fitted effect of over 35% in size; further: potency means the concentration at half of the fitted maximal effect
Method in brief: (§1)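 ATP-based CellTiter-Glo luminescence after 48 h drug exposure (37 °C, 5% CO2) of 500 myeloma cells per well. DMSO-only wells set 100% viability, media-only wells 0%; MIPE 4.0 library added by pin tool.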

[2] = Quantitative High-Throughput drug screen in 47 multiple myeloma cell lines against the NCATS MIPE library collection: KMS34_JCRB cell viability assay (AID 1918985); further: nearly all actives have a fitted effect of over 40% in size; further: potency means the concentration at half of the fitted maximal effect
Method in brief: as §1

[3] = Quantitative High-Throughput drug screen in 47 multiple myeloma cell lines against the NCATS MIPE library collection: OPM1_PLB cell viability assay (AID 1918989); further: nearly all actives have a fitted effect of over 40% in size; further: potency means the concentration at half of the fitted maximal effect
Method in brief: as §1

[4] = Quantitative High-Throughput drug screen in 47 multiple myeloma cell lines against the NCATS MIPE library collection: U266_ATCC cell viability assay (AID 1919864); further: nearly all actives have a fitted effect of over 35% in size; further: potency means the concentration at half of the fitted maximal effect
Method in brief: as §1

[5] = Quantitative High-Throughput drug screen in 47 multiple myeloma cell lines against the NCATS MIPE library collection: XG6_PLB cell viability assay (AID 1919865); further: nearly all actives have a fitted effect of over 40% in size; further: potency means the concentration at half of the fitted maximal effect
Method in brief: as §1

[6] = Quantitative High-Throughput drug screen in 47 multiple myeloma cell lines against the NCATS MIPE library collection: XG1_PLB cell viability assay (AID 1919866); further: nearly all actives have a fitted effect of over 35% in size; further: potency means the concentration at half of the fitted maximal effect
Method in brief: as §1

[7] = Quantitative High-Throughput drug screen in 47 multiple myeloma cell lines against the NCATS MIPE library collection: PE2_PLB cell viability assay (AID 1919869); further: nearly all actives have a fitted effect of over 35% in size; further: potency means the concentration at half of the fitted maximal effect
Method in brief: as §1

[8] = Quantitative High-Throughput drug screen in 47 multiple myeloma cell lines against the NCATS MIPE library collection: OPM2_DSMZ cell viability assay (AID 1919872); further: nearly all actives have a fitted effect of over 30% in size; further: potency means the concentration at half of the fitted maximal effect
Method in brief: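 Viability readout: CellTiter-Glo luminescence following 5 min room-temperature incubation with reagent. Prior exposure: 48 h, 37C, humidified 5% CO2, 500 cells per well.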

[9] = Quantitative High-Throughput drug screen in 47 multiple myeloma cell lines against the NCATS MIPE library collection: KMS11_JCRBsus cell viability assay (AID 1919873); further: nearly all actives have a fitted effect of over 50% in size; further: potency means the concentration at half of the fitted maximal effect
Method in brief: as §1

[10] = qHTS for identification of novel therapeutic agents for treatment of microphthalmiaassociated transcription factor (MiT) renal cell carcinoma (RCC) (AID 1963991; calls by dose curve; further: potency means the concentration at half of the fitted maximal effect); details: CellTiter-Glo, 48 h; for z-score: stronger effect = lower value
Method in brief: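 Three TFE3-fusion RCC lines (UOK109, UOK124, UOK145), 500 cells/well in complete medium, were treated with MIPE 4.0 compounds for 48 hours at 37 C. Viability was by CellTiter-Glo luminescence, normalized to DMSO (100%) and empty wells (0%); curves fitted over 11 concentrations.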

[11] = Quantitative High-Throughput drug screen in 47 multiple myeloma cell lines against the NCATS MIPE library collection: OCIMY5_PLB cell viability assay (AID 1918988); further: potency means the concentration at half of the fitted maximal effect; nearly all actives have a fitted effect of over 65% in size
Method in brief: as §1

[12] = Quantitative High-Throughput drug screen in 47 multiple myeloma cell lines against the NCATS MIPE library collection: SKMM1_PLB cell viability assay (AID 1919863); details: SKMM1 myeloma viability, CellTiter-Glo ATP, 48 h; viability: stronger effect = lower value; further: nearly all actives have a fitted effect of over 35% in size; further: potency means the concentration at half of the fitted maximal effect
Method in brief: as §1

[13] = Quantitative High-Throughput drug screen in 47 multiple myeloma cell lines against the NCATS MIPE library collection: VP6_DJ cell viability assay (AID 1919867); further: potency means the concentration at half of the fitted maximal effect; nearly all actives have a fitted effect of over 40% in size
Method in brief: as §1

[14] = Quantitative High-Throughput drug screen in 47 multiple myeloma cell lines against the NCATS MIPE library collection: UTMC2_PLB cell viability assay (AID 1919868); details: CellTiter-Glo ATP luminescence, 48 h; viability (% of DMSO control): at 45.8 µM (top of the series) unless noted; further: nearly all actives have a fitted effect of over 55% in size; further: potency means the concentration at half of the fitted maximal effect
Method in brief: as §1

[15] = Quantitative High-Throughput drug screen in 47 multiple myeloma cell lines against the NCATS MIPE library collection: PCM6_Riken cell viability assay (AID 1919870); further: nearly all actives have a fitted effect of over 30% in size; further: potency means the concentration at half of the fitted maximal effect
Method in brief: as §1

[16] = Quantitative High-Throughput drug screen in 47 multiple myeloma cell lines against the NCATS MIPE library collection: RPMI8226_ATCC cell viability assay (AID 1919871); further: potency means the concentration at half of the fitted maximal effect; nearly all actives have a fitted effect of over 30% in size
Method in brief: as §1

[17] = qHTS drug screen for cell cycle checkpoint inhibitors in PARPi-resistant BRCA-mutant ovarian cancer cell lines. (AID 1963452; calls by dose curve); details: PEO1/OlaR viability, CellTiter-Glo luminescence, 96 h, stronger effect = lower value
Method in brief: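 PEO1, PEO4 and PEO1/OlaR ovarian cancer cells, 600 per well, exposed 96 h at 37C to a dilution series. Viability read by CellTiter-Glo luminescence, normalized to DMSO and empty wells; activity summarized as Z-AUC.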

[18] = Quantitative High-Throughput drug screen in 47 multiple myeloma cell lines against the NCATS MIPE library collection: OCIMY7_PLB cell viability assay (AID 1918987); further: potency means the concentration at half of the fitted maximal effect; nearly all actives have a fitted effect of over 65% in size
Method in brief: as §1

[19] = Quantitative High-Throughput drug screen in 47 multiple myeloma cell lines against the NCATS MIPE library collection: KMS28BM_JCRB cell viability assay (AID 1919874); further: nearly all actives have a fitted effect of over 35% in size
Method in brief: as §1

[20] = TFE3-RCC UOK109 viability, measured here: UOK109 Z-AUC
[21] = TFE3-RCC viability, measured here: UOK124 Z-AUC
[22] = TFE3-RCC viability, measured here: UOK145 Z-AUC
[23] = measured here: PEO1 parental Z-AUC

## C[C@H]1C[C@@H]2[C@@H]([C@@H](O)C[C@@]3(C)[C@H]2CC[C@]3(O)C(=O)CO)[C@@]2(C)C=CC(=O)C=C12
[1]
  Potency: inactive
[2]
  Potency: inactive
[3]
  Potency: inactive
[4]
  Potency: inactive
[5]
  Potency: inactive
[6]
  Potency: inactive
[7]
  Potency: inactive
[8]
  Potency: inactive
[9]
  Potency: 0.105 µM (active)
[10]; [20]
  z-score: 0.15
[10]; [21]
  z-score: 0.208
[10]; [22]
  z-score: 0.428

## Cn1cncc1[C@@](N)(c1ccc(Cl)cc1)c1ccc2c(c1)c(-c1cccc(Cl)c1)cc(=O)n2C
[1]
  Potency: 8.33 µM (active)
[2]
  Potency: 0.833 µM (active)
[11]
  Potency: 7.43 µM (active)
[3]
  Potency: 16.6 µM (active)
[12]
  Potency: 13.2 µM (active)
[4]
  Potency: 23.5 µM (active)
[5]
  Potency: 1.87 µM (active)
[13]
  Potency: 14.8 µM (active)
[14]
  Potency: 0.833 µM (active)
[7]
  Potency: 16.6 µM (active)
[15]
  Potency: 20.9 µM (active)
[16]
  Potency: 5.26 µM (active)
[8]
  Potency: 11.8 µM (active)
[9]
  Potency: 7.43 µM (active)
[17]
  Z-AUC: -0.153 (inactive)
[17]; [23]
  Z-AUC: 0.145
[17]; measured here: PEO4 Z-AUC
  Z-AUC: -0.275

## Cc1cc(CN2CCN(c3c(Br)cnc4nc(-c5ccc(N6CCN(C)CC6)cc5)[nH]c34)CC2)no1
[1]
  Potency: 20.9 µM (active)
[2]
  Potency: 5.9 µM (active)
[18]
  Potency: 1.05 µM (active)
[3]
  Potency: 4.18 µM (active)
[12]
  Potency: 10.5 µM (active)
[4]
  Potency: 16.6 µM (active)
[5]
  Potency: 2.35 µM (active)
[6]
  Potency: 2.09 µM (active)
[13]
  Potency: 3.32 µM (active)
[14]
  Potency: 10.5 µM (active)
[7]
  Potency: 6.62 µM (active)
[15]
  Potency: 3.32 µM (active)
[16]
  Potency: 29.6 µM (active)
[8]
  Potency: 18.7 µM (active)
[9]
  Potency: 1.05 µM (active)
[17]
  Z-AUC: 0.133 (inactive)
[17]; [23]
  Z-AUC: 0.0389
[17]; measured here: PEO4 Z-AUC
  Z-AUC: -0.2

## Clc1cccc(-n2nnnc2NCc2ccccc2Oc2ccccn2)c1Cl
[1]
  Potency: inactive
[2]
  Potency: inactive
[3]
  Potency: inactive
[12]
  viability: 120% (inactive)
[14]
  Potency: inactive
[15]
  Potency: inactive
[9]
  Potency: inactive
[19]
  Potency: inactive
[17]
  Z-AUC: -0.248 (inactive)
[17]; [23]
  Z-AUC: -0.502
[17]; measured here: PEO4 Z-AUC
  Z-AUC: 0.0945
[10]; [20]
  z-score: -0.1
[10]; [21]
  z-score: 0.284
[10]; [22]
  z-score: -0.372

## CNC(=O)CN1CCC(Oc2cc3c(Nc4cccc(Cl)c4F)ncnc3cc2OC)CC1
[1]
  Potency: 0.0833 µM (active)
[2]
  Potency: 0.0372 µM (active)
[18]
  Potency: 0.0833 µM (active)
[3]
  Potency: 0.0332 µM (active)
[4]
  Potency: inactive
[5]
  Potency: inactive
[6]
  Potency: 0.0235 µM (active)
[13]
  Potency: 0.0187 µM (active)
[14]
  Potency: 0.0332 µM (active)
[15]
  Potency: 0.0235 µM (active)
[8]
  Potency: 0.0833 µM (active)
[9]
  Potency: 0.0372 µM (active)
[17]
  Z-AUC: 0.332 (inactive)
[17]; [23]
  Z-AUC: 0.682
[17]; measured here: PEO4 Z-AUC
  Z-AUC: 0.199
[10]; TFE3-RCC UOK109 viability, active = Z-AUC below -0.8 in all three lines
  Potency: 1.87 µM (active)
[10]; [20]
  z-score: -2.86
[10]; [21]
  z-score: -2.18
[10]; [22]
  z-score: -1.75
